Assay results from PubChem BioAssay (Tox21).
Results filed as inconclusive are left out. Active and inactive are the calls of the source. Unless noted, calls come from the whole dose curve.

Assays:
[1] = qHTS assay to identify small molecule agonists of the peroxisome proliferator-activated receptor delta (PPARd) signaling pathway - cell viability counter screen (AID 743211; active = well fitted curve in the direction sought with a large enough effect in the repeat runs; an effect the other way counts as inactive or inconclusive; note: % is set by controls: 0 for no effect and ±100 for the full control effect; nearly all actives have a fitted effect of over 55% in size)
Summary of the method: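 PPARd-bla HEK293H cells (3000/well) were pre-incubated 5 h at 37 C, then exposed to compound for 17 h at 37 C. After 2 h with LiveBLAzer substrate, CellTiter-Glo was added to the same wells; luminescence read after 30 min at room temperature.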

[2] = molecular target: Peroxisome proliferator-activated receptor delta (Homo sapiens) (UniProt Q03181); assay: qHTS assay to identify small molecule agonists of the peroxisome proliferator-activated receptor delta (PPARd) signaling pathway (AID 743212); note: % is set by controls: 0 for no effect and ±100 for the full control effect
Summary of the method: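 Beta-lactamase reporter read by fluorescence (LiveBLAzer B/G FRET, 2 h, room temperature). Test agents, in DMSO, incubated at 37 C with PPARd-bla HEK293H cells.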

[3] = qHTS assay to identify small molecule antagonists of the peroxisome proliferator-activated receptor delta (PPARd) signaling pathway - cell viability counter screen (AID 743213; active = well fitted curve in the direction sought with a large enough effect in the repeat runs; an effect the other way counts as inactive or inconclusive; note: % is set by controls: 0 for no effect and ±100 for the full control effect; nearly all actives have a fitted effect of over 50% in size)
Summary of the method: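 Cytotoxicity counter screen: CellTiter-Glo luminescence read 30 min after addition, in the same wells as the reporter assay. There, PPARd UAS-bla HEK293H cells (3000/well) were treated 17 h at 37 C with compound and 300 nM L165041.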

[4] = molecular target: Bile acid receptor (Homo sapiens) (UniProt Q96RI1); assay: qHTS assay to identify small molecule antagonists of the farnesoid-X-receptor (FXR) signaling pathway (AID 743217; active = well fitted inhibition curve with a large enough effect in the signal ratio in the repeat runs, not every such curve was filed as active; the % refers to the signal ratio; note: % is set by controls: 0 for no effect and ±100 for the full control effect)
Summary of the method: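 Cells carrying a UAS-driven beta-lactamase reporter (GeneBLAzer FXR-UAS-bla HEK 293T) were plated and rested 5 h at 37 °C. Compounds in DMSO were added alongside chenodeoxycholic acid agonist at 50 uM final and left 16 h at 37 °C before FRET substrate readout.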

[5] = qHTS assay to identify small molecule agonists of the farnesoid-X-receptor (FXR) signaling pathway - cell viability counter screen (AID 743218; active = well fitted curve in the direction sought with a large enough effect in the repeat runs; an effect the other way counts as inactive or inconclusive; note: % is set by controls: 0 for no effect and ±100 for the full control effect; nearly all actives have a fitted effect of over 45% in size)
Summary of the method: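 Cells were seeded, left 5 h at 37 C and 5% CO2, then dosed with compound in DMSO for 16 h. After the beta-lactamase FRET read, CellTiter-Glo was added and luminescence measured 30 min later.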

[6] = molecular target: Bile acid receptor (Homo sapiens) (UniProt Q96RI1); assay: qHTS assay to identify small molecule agonists of the farnesoid-X-receptor (FXR) signaling pathway (AID 743220; active = well fitted activation curve with a large enough effect in the signal ratio in the repeat runs, not every such curve was filed as active; the % refers to the signal ratio; note: % is set by controls: 0 for no effect and ±100 for the full control effect)
Summary of the method: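 FXR-UAS-bla HEK 293T cells carrying a UAS-driven beta-lactamase reporter were plated for 5 h at 37C/5% CO2, then exposed to DMSO-dissolved Tox21 10K compounds for 16 h at 37C. A LiveBLAzer B/G FRET substrate was loaded for 2 h at room temperature before fluorescence reading.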

[7] = qHTS assay to identify small molecule antagonists of the farnesoid-X-receptor (FXR) signaling pathway - cell viability counter screen (AID 743221; active = well fitted cell-killing curve with a large enough effect in the repeat runs, not every such curve was filed as active; note: % is set by controls: 0 for no effect and ±100 for the full control effect; nearly all actives have a fitted effect of over 50% in size)
Summary of the method: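 GeneBLAzer FXR-UAS-bla HEK 293T cells, compound plus chenodeoxycholic acid (50 uM final), 16 h at 37 C. CellTiter-Glo added to the same wells after the beta-lactamase read; luminescence read after 30 min at room temperature as viability.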

[8] = molecular target: Vitamin D3 receptor (Homo sapiens) (UniProt P11473); assay: qHTS assay to identify small molecule agonists of the vitamin D receptor (VDR) signaling pathway (AID 743222); note: % is set by controls: 0 for no effect and ±100 for the full control effect
Summary of the method: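 Cells carrying a VDR-driven beta-lactamase reporter are seeded at 2,000 per well and rested 4 h. Compounds in DMSO are added for 16 h at 37C, and FRET substrate fluorescence is measured after 2 h at room temperature.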

[9] = molecular target: Vitamin D3 receptor (Homo sapiens) (UniProt P11473); assay: qHTS assay to identify small molecule antagonists of the vitamin D receptor (VDR) signaling pathway (AID 743223; active = well fitted inhibition curve with a large enough effect in the signal ratio in the repeat runs, not every such curve was filed as active; the % refers to the signal ratio; note: % is set by controls: 0 for no effect and ±100 for the full control effect)
Summary of the method: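 VDR-bla cells were treated with compound plus 3 nM final 1alpha,25-dihydroxyvitamin D3 for 16 h at 37C. Beta-lactamase reporter read by B/G FRET substrate fluorescence after 2 h at room temperature. qHTS format.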

[10] = qHTS assay to identify small molecule agonists of the vitamin D receptor (VDR) signaling pathway - cell viability counter screen (AID 743224; active = well fitted curve in the direction sought with a large enough effect in the repeat runs; an effect the other way counts as inactive or inconclusive; note: series mostly up to about 63 µM; % is set by controls: 0 for no effect and ±100 for the full control effect; nearly all actives have a fitted effect of over 50% in size)
Summary of the method: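 Cells: VDR-bla, 2,000/well, settled 4 h. Treatment: compounds in DMSO, 16 h, 37C/5% CO2. Readout: CellTiter-Glo luminescence after 30 min RT.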

[11] = qHTS assay to identify small molecule antagonists of the vitamin D receptor (VDR) signaling pathway - cell viability counter screen (AID 743225; active = well fitted curve in the direction sought with a large enough effect in the repeat runs; an effect the other way counts as inactive or inconclusive; note: % is set by controls: 0 for no effect and ±100 for the full control effect; nearly all actives have a fitted effect of over 50% in size)
Summary of the method: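 VDR-UAS-bla HEK 293T cells were plated and incubated 4 h at 37C, then dosed with compound plus 3 nM (final) 1-alpha,25-dihydroxyvitamin D3 for 16 h. After the 2 h beta-lactamase read, viability in the same wells was read as CellTiter-Glo luminescence after 30 min at room temperature.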

[12] = qHTS assay to identify small molecule agonists of the NFkB signaling pathway (AID 1159509; active = well fitted curve in the direction sought with a large enough effect in the signal ratio in the repeat runs, not every such curve was filed as active; the % refers to the signal ratio)
Summary of the method: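 Beta-lactamase reporter assay run in quantitative high-throughput format on an NF-kB-responsive ME-180 line, with 5 hr compound treatment and a FRET-based blue/green fluorescence readout.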

[13] = qHTS assay to identify small molecule agonists of the NFkB signaling pathway - cell viability counter screen (AID 1159515); note: series mostly up to about 61 µM; % is set by controls: 0 for no effect and ±100 for the full control effect; nearly all actives have a fitted effect of over 55% in size
Summary of the method: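 Cells are seeded (2,000 NFkB-bla ME-180 per well), rested overnight, and dosed with DMSO-dissolved compounds for 5 hr at 37 C. Viability is then read by CellTiter-Glo luminescence after 30 min at room temperature.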

[14] = qHTS assay to identify small molecule agonists of the endoplasmic reticulum stress response signaling pathway (AID 1159516; active = well fitted activation curve with a large enough effect in the signal ratio in the repeat runs, not every such curve was filed as active; the % refers to the signal ratio; note: % is set by controls: 0 for no effect and ±100 for the full control effect)
Summary of the method: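 Cells are seeded at 1,500 per well and incubated overnight. Compounds in DMSO are added for 5 hr at 37 C, then beta-lactamase FRET substrate for 2 hr at room temperature, and fluorescence at 460 and 530 nm is measured.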

[15] = qHTS assay to identify small molecule agonists of the endoplasmic reticulum stress response signaling pathway - cell viability counter screen (AID 1159517)
Summary of the method: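 Cytotoxicity of test compounds toward ESRE-bla HeLa cells was assessed after 5 hr exposure. The luminescent CellTiter-Glo signal was measured 30 min after reagent addition.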

[16] = qHTS assay to identify small molecule antagonists of the retinoid-related orphan receptor gamma (ROR-gamma) signaling pathway - cell viability counter screen (AID 1159520; active = well fitted curve in the direction sought with a large enough effect in the repeat runs; an effect the other way counts as inactive or inconclusive)
Summary of the method: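 Tet-on ROR gamma CHO cells (1,000/well) were plated 4 hr, given compounds in DMSO for 2 hr at 37 C, then induced with 1 uM final doxycycline for 16 hr. Viability was read as ATP by CellTiter-Glo luminescence after 30 min.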

[17] = molecular target: Nuclear receptor ROR-gamma (Homo sapiens) (UniProt P51449); assay: qHTS assay to identify small molecule antagonists of the retinoid-related orphan receptor gamma (ROR-gamma) signaling pathway (AID 1159521; active = well fitted curve in the direction sought with a large enough effect in the repeat runs; an effect the other way counts as inactive or inconclusive)
Summary of the method: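 Tet-on ROR-gamma CHO cells with ROR response element-luciferase reporter; compounds added 2 hr before 1 uM doxycycline induction, then 16 hr at 37 C. Antagonism scored as decreased ONE-Glo luminescence.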

[18] = qHTS assay to identify small molecule agonists of the AP-1 signaling pathway - cell viability counter screen (AID 1159525); note: nearly all actives have a fitted effect of over 55% in size
Summary of the method: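 Each titration point was normalised to DMSO and tetra n-octyl ammonium bromide controls. The read was Cell Titer Glo luminescence after 30 min at RT, following 5 h compound exposure of ME-180 AP-1-bla cells at 37 °C.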

[19] = qHTS assay to identify small molecule agonists of the AP-1 signaling pathway (AID 1159526); note: % is set by controls: 0 for no effect and ±100 for the full control effect
[20] = molecular target: Peroxisome proliferator-activated receptor delta (Homo sapiens) (UniProt Q03181); assay: qHTS assay to identify small molecule antagonists of the peroxisome proliferator-activated receptor delta (PPARd) signaling pathway (AID 743215; active = well fitted inhibition curve with a large enough effect in the signal ratio in the repeat runs, not every such curve was filed as active; the % refers to the signal ratio)
Summary of the method: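 Cells: HEK293H with a UAS-driven beta-lactamase reporter responsive to PPARd. Compounds were co-added with L165041 (300 nM, final) and incubated 17 h at 37 C before a 2 h room-temperature FRET substrate step and fluorescence reading.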

Bile acid receptor (Homo sapiens), sequence (Q96RI1 whole entry, looked up): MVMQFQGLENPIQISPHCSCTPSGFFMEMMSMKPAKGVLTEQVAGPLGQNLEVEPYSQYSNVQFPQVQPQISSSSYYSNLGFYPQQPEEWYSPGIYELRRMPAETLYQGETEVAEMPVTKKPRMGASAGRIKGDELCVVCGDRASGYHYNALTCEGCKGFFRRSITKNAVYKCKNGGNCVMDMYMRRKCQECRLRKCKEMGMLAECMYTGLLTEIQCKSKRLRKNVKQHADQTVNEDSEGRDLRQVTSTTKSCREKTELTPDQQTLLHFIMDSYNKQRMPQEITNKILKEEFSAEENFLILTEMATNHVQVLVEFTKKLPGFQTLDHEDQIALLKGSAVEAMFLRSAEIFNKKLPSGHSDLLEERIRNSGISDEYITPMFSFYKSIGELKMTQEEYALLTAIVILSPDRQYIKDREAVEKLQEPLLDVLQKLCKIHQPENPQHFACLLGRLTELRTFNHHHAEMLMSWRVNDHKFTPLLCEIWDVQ
Vitamin D3 receptor (Homo sapiens), sequence (P11473 whole entry, looked up): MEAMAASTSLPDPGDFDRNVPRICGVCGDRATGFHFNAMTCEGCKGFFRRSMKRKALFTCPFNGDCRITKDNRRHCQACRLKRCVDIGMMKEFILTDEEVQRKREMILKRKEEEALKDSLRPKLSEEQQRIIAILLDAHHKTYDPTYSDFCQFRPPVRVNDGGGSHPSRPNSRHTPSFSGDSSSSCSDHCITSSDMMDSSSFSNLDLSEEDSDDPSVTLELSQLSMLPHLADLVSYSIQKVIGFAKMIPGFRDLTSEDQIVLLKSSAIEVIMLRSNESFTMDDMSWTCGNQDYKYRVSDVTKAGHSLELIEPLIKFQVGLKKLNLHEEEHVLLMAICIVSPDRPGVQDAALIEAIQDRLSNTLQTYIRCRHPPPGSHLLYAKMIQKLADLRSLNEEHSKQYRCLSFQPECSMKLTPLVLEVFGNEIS
Peroxisome proliferator-activated receptor delta (Homo sapiens), sequence (Q03181 whole entry, looked up): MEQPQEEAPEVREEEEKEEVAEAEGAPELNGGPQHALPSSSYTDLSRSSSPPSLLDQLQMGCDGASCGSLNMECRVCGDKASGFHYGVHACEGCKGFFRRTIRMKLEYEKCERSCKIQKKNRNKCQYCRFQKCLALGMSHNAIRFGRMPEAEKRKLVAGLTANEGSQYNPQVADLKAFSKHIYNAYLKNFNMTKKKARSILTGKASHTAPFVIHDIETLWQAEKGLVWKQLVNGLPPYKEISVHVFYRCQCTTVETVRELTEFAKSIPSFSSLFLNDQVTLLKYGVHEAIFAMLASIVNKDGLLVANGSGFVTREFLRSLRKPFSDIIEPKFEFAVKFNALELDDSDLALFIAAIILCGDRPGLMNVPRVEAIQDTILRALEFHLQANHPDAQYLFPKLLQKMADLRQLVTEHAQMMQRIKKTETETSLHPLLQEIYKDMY

CC(C)[C@H]1CC[C@H](C)C[C@@H]1O
inactive: outcome [1] | outcome [2] | outcome [3] | outcome [4] | outcome [5] | outcome [6] | outcome [7] | outcome [8] | outcome [9] | outcome [10] | outcome [11] | outcome [12] | outcome [13] | outcome [14] | outcome [15] | outcome [16] | outcome [17] | outcome [18] | outcome [19]

CCCC(=O)OC/C=C(\C)CCC=C(C)C
inactive: outcome [1] | outcome [2] | outcome [3] | outcome [4] | outcome [5] | outcome [6] | outcome [7] | outcome [8] | outcome [9] | outcome [12] | outcome [13] | outcome [14] | outcome [15] | outcome [16] | outcome [17] | outcome [18] | outcome [19]

c1ccc(B(c2ccccc2)c2ccccc2)cc1
inactive: outcome [1] | outcome [2] | outcome [4] | outcome [5] | outcome [6] | outcome [7] | outcome [8] | outcome [9] | outcome [10] | outcome [11] | outcome [12] | outcome [13] | outcome [14] | outcome [15] | outcome [16] | outcome [17] | outcome [18] | outcome [19]

O=C1OCCO1
inactive: outcome [1] | outcome [2] | outcome [20] | outcome [4] | outcome [5] | outcome [6] | outcome [7] | outcome [8] | outcome [10] | outcome [11] | outcome [12] | outcome [13] | outcome [14] | outcome [15] | outcome [16] | outcome [17] | outcome [18] | outcome [19]

CCc1occc(=O)c1O
inactive: outcome [1] | outcome [2] | outcome [20] | outcome [4] | outcome [6] | outcome [7] | outcome [10] | outcome [11] | outcome [12] | outcome [13] | outcome [14] | outcome [15] | outcome [16] | outcome [17] | outcome [18] | outcome [19]

O=S(=O)(O)c1ccc2c(N=Nc3ccc(S(=O)(=O)O)c4ccccc34)c(O)c(S(=O)(=O)O)cc2c1
inactive: activity change, negative = cytotoxicity [1] 3.44% [at 5.95 µM] | activation [2] 0.0676% [at 5.95 µM] | ratio activity, negative = inhibition [20] 7.03% [at 6.26 µM] | activity change, negative = inhibition [4] -1.36% [at 5.95 µM] | viability change, negative = cytotoxic [5] 1.45% [at 5.95 µM] | activation [6] -0.449% [at 5.95 µM] | activity change, negative = cytotoxicity [7] -3.15% [at 5.95 µM] | activation [8] -5.96% [at 6.01 µM] | activity change, negative = inhibition [9] 8.98% [at 6.95 µM] | activity change, negative = cytotoxicity [10] -0.166% [at 5.95 µM] | viability change, negative = cytotoxic [11] 6.08% [at 6.95 µM] | activation [12] 0.493% [at 6.95 µM] | activity, negative = cytotoxic [13] 6.88% [at 6.95 µM] | activation [14] -2.39% [at 6.95 µM] | activity change, negative = cytotoxicity [15] 0.511% [at 6.95 µM] | activity, negative = cytotoxicity [16] -3.34% [at 8.39 µM] | activity change, negative = inhibition [17] 0.236% [at 8.39 µM] | viability change, negative = cytotoxic [18] 6.35% [at 6.97 µM] | activation [19] -3.05% [at 6.97 µM]

CC1=C(C(=O)O)N2C(=O)[C@@H](NC(=O)[C@H](N)C3=CCC=CC3)[C@H]2SC1
inactive: outcome [1] | outcome [2] | outcome [3] | outcome [20] | outcome [7] | outcome [8] | outcome [11] | outcome [12] | outcome [13] | outcome [14] | outcome [15] | outcome [16] | outcome [17] | outcome [18] | outcome [19]

COc1ccc(CCO)cc1
inactive: outcome [1] | outcome [2] | outcome [3] | outcome [20] | outcome [7] | outcome [8] | outcome [9] | outcome [10] | outcome [12] | outcome [13] | outcome [14] | outcome [15] | outcome [16] | outcome [17] | outcome [18] | outcome [19]
